Results on 35 compounds are retold here after PubChem BioAssay (NCATS).

Records with an inconclusive call do not appear. Active and inactive are the calls of the source. The call rests on the fitted dose curve; in most records, active means well fitted inhibition curve with a large enough effect; inconclusive means small, poorly fitted or top-dose-only effect; inactive means no such curve, though single readings can be large or run the other way.
Potency means the concentration at half of the fitted maximal effect.

A short description of the assay: qHTS Screen of the MIPE 4.0 Collection Against Ewings Sarcoma (RDES) (AID 1259252). Further: nearly all actives have a fitted effect of over 35% in size. The note with it: RD-ES Ewing sarcoma viability, CellTiter-Glo, 48 h; series mostly up to 45.8 µM. In outline:
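CellTiter-Glo luminescence after 48 h compound exposure (titration) gave viability; percent activity used DMSO-treated cells as no inhibition and medium-only wells as full inhibition. Cells grown in RPMI/5% FBS, dosed 4 h post-seeding.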
On the technique in general: In qHTS, concentration-response curves come from the screen itself.
Turning to `CN1CCN(c2cc(C(=O)Nc3ccc4c(c3)-c3c(c(C(N)=O)nn3-c3ccc(F)cc3)CC4)c(Cl)cn2)CC1`, the Potency was 2.64 µM (active).
Turning to `CS(=O)(=O)c1ccc(-c2cnc(N)c(C(=O)Nc3ccccc3)n2)cc1`, the Potency result is “inactive”.
As for `CN(C)CC(C)(C)CNc1nn2c(-c3ccccc3)nnc2cc1C1CCC1`, the figure is 0.418 µM (active).
As for `CC(=O)Nc1nc(C)c(-c2ccc(Cl)c(S(=O)(=O)NCCO)c2)s1`, the figure is 5.9 µM (active); as for `CCn1nnc2c(N3CCOCC3)nc(-c3ccc(NC(=O)Nc4ccc(C(=O)N5CCN(C)CC5)cc4)cc3)nc21`, 0.0148 µM (active).
Then `CNC(=O)c1cc(Oc2ccc(NC(=O)Nc3cc(C(C)(C)C)nn3-c3ccc4ncccc4c3)c(F)c2)ccn1`, with 20.9 µM (active); and `O=C(NCCCNc1nc(Nc2cccc(NC(=O)N3CCCC3)c2)ncc1I)c1cccs1`, with 13.2 µM (active); and `Cn1c(CNc2ccc(C(=N)N)cc2)nc2cc(C(=O)N(CCC(=O)O)c3ccccn3)ccc21`, with “inactive”.
`Cc1ccc(C(=O)Nc2cccc(C(F)(F)F)c2)cc1-c1ccc2nc(NCCN3CCOCC3)ncc2c1`: the Potency is 14.8 µM (active).
As for `CNC(=O)c1ccc(N2C(=S)N(c3cnc(C#N)c(C(F)(F)F)c3)C(=O)C23CCC3)cc1F`, the Potency is 1.18 µM (active).
As for `CC(C)(C)c1cnc(CSc2cnc(NC(=O)C3CCNCC3)s2)o1`, the figure is 0.132 µM (active).
As for `C=C1C(=CC=C2CCC[C@]3(C)[C@@H]([C@H](C)C=C[C@H](C)C(C)C)CC[C@@H]23)C[C@@H](O)C[C@@H]1O`, the figure is 0.332 µM (active); as for `O=C(Nc1nc2cccc(-c3ccc(CN4CCS(=O)(=O)CC4)cc3)n2n1)C1CC1`, 16.6 µM (active).
As for `O=C(O)C1(Cc2cccc(Nc3nccs3)n2)CCC(Oc2cccc(Cl)c2F)CC1` (stereo not given), the Potency is 4.69 µM (active).
As for `Nc1nccc(Oc2ccc(NC(=O)c3c[nH]cc(-c4ccc(F)cc4)c3=O)cc2F)c1Cl`, the figure is 1.66 µM (active); as for `Clc1ccc2ncc(-c3cccc(NC4CNC4)n3)n2c1`, 18.7 µM (active).
For the compound `O=c1[nH]nc(Sc2ncc([N+](=O)[O-])s2)n1-c1ccc2c(c1)OCCO2`, the Potency is 7.43 µM (active).
As for `CC(C)Nc1cc(C(F)(F)F)cc2nc(NC(=O)c3cccnc3)nn12`, the figure is 11.8 µM (active); as for `O=C(O)CCCc1c[nH]c2ccccc12`, “inactive”.
Then `C=C1C(=CC=C2CCCC3(C)[C@@H]([C@H](C)C=CC=CC(O)(CC)CC)CC[C@@H]23)C[C@@H](O)C[C@@H]1O` (stereo not given in full), with 18.7 µM (active); and `CNc1nccc(-c2cccnc2Oc2cc(C(=O)Nc3cccc(C(F)(F)F)c3)ccc2C)n1`, with 4.18 µM (active).
As for `COc1cc2c(Nc3ccc(NC(=O)c4ccccc4)cc3)ncnc2cc1OCCCN1CCOCC1`, the figure is 23.5 µM (active).
As to `CCCCCCCCCC(=O)N[C@@H](Cc1c[nH]c2ccccc12)C(=O)N[C@H](CC(N)=O)C(=O)N[C@@H](CC(=O)O)C(=O)N[C@@H]1C(=O)NCC(=O)N[C@@H](CCCN)C(=O)N[C@@H](CC(=O)O)C(=O)N[C@H](C)C(=O)N[C@@H](CC(=O)O)C(=O)NCC(=O)N[C@H](CO)C(=O)N[C@@H]([C@@H](C)CC(=O)O)C(=O)N[C@@H](CC(=O)c2ccccc2N)C(=O)O[C@@H]1C`, the Potency result is “inactive”.
Then `Cc1nc(N)ncc1-c1nc(N2CCOCC2)c2sc(C(C)(C)O)cc2n1`, with 1.66 µM (active); and `Cc1ccc(CN2CCNCC2)cc1NC(=O)CNc1ccc(F)c(F)c1`, with 6.62 µM (active).
As for `CN(C1CCc2c(c3ccccc3n2CC(=O)O)C1)S(=O)(=O)c1ccc(F)cc1` (stereo not given), the entry is “inactive”; as for `Cc1c(Cn2c(C)nc3c(C(=O)O)cc(N4CCOCC4)cc32)cccc1C(F)(F)F`, 14.8 µM (active).
As for `CNC(=O)c1ccccc1Nc1nc(Nc2ccc(N3CCOCC3)cc2OC)ncc1Cl`, the Potency was 11.8 µM (active).
As for `CC(C)c1cc(C(=O)N2Cc3ccc(CN4CCN(C)CC4)cc3C2)c(O)cc1O`, the figure is 0.469 µM (active); as for `COc1cc2c(Oc3ccc(NC(=O)C4(C(=O)Nc5ccc(F)cc5)CC4)cc3F)ccnc2cc1OCCCN1CCOCC1`, 16.6 µM (active); as for `CCNC(=O)Nc1ccc2ncc(Nc3ccc(C)cc3)nc2n1`, 0.332 µM (active).
As for `CN(C)c1nc(Cc2ccc(NC(=O)c3ccc4ccccc4c3)cc2)nc(Cl)c1CC(=O)O`, the entry is “inactive”; as for `COC(=O)Nc1ccc(-c2nc(N3CCOCC3)c3cnn(C4CCN(Cc5cccnc5)CC4)c3n2)cc1`, 0.166 µM (active); as for `CC(C)(C)c1cc(C(C)(C)C)c(NC(=O)c2c[nH]c3ccccc3c2=O)cc1O`, “inactive”.
As for `Cc1cc(Nc2cc(N3CCN(C)CC3)nc(C=Cc3ccccc3)n2)n[nH]1`, the figure is 5.4 µM (active).
